Test results from the supplement of paper PMC10849652.
Targets with a hit are over-represented here; the source holds about 7,900 in all. About 0.6% of all pairs of compound and target were hits. A number with no mark means an inactive call.

compound: C1COCCN1CCN2C3=CC=CC=C3N=C2NC(=O)C4=CC(=CC=C4)[N+](=O)[O-] [IRAK-1-4 Inhibitor I]; test: log2 fold change, soluble protein after heating vs DMSO (PISA); higher = thermal stabilisation; K562 cells, 10 uM, 30 min; active = over 0.2 and 3.5 SD of the protein, either way, in both replicates (recomputed)
How it was run: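 K562 cells at 2×10^6 cells/mL were given 10 μM compound for 30 min. Aliquots then went through 3 min of heating across 48°C-58°C, were pooled, and were extracted in PBS with 0.5% NP-40 at 4°C, and the supernatant after 21,000xg for 90 min was quantified by TMTpro 16plex LC-MS/MS with channel sums equalised. Thermal stability relative to control samples, from duplicates, is given as log2 fold change.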

Sequence of UniProt Q8WUK0 (Q8WUK0 whole entry, looked up): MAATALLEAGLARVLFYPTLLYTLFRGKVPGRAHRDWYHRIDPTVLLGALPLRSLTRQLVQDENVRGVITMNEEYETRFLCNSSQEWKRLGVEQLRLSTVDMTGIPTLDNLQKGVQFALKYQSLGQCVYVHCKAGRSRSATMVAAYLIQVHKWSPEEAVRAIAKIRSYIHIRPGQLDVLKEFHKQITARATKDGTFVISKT
Sequence of UniProt P62195 (P62195 whole entry, looked up): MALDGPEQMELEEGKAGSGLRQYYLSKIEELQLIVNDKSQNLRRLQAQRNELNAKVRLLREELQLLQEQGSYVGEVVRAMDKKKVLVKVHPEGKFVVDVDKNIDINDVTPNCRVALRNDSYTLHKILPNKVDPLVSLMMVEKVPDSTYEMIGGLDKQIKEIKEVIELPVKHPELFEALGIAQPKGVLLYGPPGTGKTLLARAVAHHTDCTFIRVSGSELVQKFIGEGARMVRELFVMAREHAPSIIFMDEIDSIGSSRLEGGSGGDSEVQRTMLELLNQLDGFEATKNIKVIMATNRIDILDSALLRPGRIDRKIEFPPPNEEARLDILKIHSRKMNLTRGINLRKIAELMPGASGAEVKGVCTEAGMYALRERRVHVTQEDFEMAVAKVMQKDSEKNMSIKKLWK
Sequence of UniProt Q9P2B2 (Q9P2B2 whole entry, looked up): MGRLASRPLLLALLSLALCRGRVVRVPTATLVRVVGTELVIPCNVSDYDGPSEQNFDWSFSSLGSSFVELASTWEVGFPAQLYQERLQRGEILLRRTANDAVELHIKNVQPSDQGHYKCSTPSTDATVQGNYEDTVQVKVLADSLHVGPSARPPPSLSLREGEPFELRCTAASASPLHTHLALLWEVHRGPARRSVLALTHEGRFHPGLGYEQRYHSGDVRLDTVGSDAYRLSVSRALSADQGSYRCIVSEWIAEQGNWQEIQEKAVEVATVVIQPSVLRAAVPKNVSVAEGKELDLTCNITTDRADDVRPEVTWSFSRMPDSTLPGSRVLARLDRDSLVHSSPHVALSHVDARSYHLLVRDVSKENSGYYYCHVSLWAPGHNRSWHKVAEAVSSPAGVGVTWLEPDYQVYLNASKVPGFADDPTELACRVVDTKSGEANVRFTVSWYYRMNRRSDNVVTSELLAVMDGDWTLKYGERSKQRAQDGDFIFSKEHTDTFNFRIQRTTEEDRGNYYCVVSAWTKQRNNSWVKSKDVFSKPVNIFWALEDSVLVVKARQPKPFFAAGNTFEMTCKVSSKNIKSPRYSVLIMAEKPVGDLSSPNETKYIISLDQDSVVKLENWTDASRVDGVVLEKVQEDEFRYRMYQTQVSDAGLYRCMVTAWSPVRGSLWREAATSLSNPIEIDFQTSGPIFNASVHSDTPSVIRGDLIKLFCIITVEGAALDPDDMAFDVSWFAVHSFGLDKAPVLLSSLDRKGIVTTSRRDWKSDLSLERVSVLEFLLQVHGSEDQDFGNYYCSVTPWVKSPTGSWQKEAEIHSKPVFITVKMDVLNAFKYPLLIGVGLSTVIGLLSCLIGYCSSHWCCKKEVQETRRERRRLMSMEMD
Sequence of UniProt O96011 (O96011 whole entry, looked up, change not shown): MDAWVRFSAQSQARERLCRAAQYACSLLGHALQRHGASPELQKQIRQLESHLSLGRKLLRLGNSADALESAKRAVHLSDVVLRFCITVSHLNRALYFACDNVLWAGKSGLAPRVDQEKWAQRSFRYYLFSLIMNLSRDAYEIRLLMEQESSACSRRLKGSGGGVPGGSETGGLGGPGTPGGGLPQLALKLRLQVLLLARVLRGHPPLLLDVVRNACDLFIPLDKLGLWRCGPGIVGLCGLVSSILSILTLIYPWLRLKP
Sequence of UniProt Q15172 (Q15172 whole entry, looked up): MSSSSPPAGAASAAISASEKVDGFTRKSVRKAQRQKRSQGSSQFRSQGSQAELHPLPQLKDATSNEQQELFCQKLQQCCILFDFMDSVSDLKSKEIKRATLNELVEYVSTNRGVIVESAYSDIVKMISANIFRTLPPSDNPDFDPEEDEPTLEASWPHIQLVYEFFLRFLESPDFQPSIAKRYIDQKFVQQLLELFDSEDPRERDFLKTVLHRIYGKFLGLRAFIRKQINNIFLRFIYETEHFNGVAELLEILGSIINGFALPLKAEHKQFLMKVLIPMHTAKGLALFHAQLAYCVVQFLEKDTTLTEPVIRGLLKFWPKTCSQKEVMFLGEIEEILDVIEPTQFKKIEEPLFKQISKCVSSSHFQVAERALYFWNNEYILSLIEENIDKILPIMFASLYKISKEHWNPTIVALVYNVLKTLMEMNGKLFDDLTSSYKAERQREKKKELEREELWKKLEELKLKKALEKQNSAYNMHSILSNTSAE
Sequence of UniProt P09884 (P09884 whole entry, looked up): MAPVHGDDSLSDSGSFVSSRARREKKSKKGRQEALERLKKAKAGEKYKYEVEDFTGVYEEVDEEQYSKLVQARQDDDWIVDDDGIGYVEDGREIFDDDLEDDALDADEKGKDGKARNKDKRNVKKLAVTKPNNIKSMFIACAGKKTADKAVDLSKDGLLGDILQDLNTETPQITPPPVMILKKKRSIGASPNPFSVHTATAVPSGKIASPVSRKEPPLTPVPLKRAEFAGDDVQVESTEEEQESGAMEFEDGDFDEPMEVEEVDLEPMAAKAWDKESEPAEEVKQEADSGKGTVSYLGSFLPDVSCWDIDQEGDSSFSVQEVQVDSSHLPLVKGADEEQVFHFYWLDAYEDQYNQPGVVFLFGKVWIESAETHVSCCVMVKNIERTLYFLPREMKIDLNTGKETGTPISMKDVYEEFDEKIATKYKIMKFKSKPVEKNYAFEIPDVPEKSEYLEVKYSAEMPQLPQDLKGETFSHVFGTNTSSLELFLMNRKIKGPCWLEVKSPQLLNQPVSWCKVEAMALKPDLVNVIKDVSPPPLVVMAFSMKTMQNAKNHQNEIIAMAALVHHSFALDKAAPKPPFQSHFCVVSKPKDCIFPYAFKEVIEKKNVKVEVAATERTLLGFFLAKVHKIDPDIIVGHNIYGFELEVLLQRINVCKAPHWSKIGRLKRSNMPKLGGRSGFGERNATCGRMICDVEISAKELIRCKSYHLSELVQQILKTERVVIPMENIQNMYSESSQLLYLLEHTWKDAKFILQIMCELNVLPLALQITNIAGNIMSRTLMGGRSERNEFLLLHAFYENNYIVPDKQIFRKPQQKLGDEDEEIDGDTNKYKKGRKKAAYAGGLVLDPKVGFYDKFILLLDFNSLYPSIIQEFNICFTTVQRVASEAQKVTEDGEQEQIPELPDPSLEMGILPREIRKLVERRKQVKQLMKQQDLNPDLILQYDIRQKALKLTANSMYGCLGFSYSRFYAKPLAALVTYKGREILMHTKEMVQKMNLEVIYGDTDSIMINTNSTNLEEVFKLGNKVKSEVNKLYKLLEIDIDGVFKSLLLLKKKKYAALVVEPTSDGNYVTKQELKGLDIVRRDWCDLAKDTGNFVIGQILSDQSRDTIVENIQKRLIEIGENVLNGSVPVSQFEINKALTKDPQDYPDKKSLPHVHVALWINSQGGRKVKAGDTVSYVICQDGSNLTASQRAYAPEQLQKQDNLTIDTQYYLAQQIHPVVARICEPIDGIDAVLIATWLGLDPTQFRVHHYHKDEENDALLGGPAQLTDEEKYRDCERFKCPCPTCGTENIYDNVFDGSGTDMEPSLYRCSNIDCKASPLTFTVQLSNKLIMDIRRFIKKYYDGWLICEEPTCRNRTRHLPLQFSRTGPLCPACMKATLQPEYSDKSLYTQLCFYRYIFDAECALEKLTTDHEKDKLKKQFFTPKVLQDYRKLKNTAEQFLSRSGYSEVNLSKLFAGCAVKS
Sequence of UniProt Q9Y244 (Q9Y244 whole entry, looked up): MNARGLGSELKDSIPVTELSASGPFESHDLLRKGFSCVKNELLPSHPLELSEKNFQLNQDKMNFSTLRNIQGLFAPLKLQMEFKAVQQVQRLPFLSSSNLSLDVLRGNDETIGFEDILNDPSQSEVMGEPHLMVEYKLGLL
Sequence of UniProt O00233 (O00233 whole entry, looked up): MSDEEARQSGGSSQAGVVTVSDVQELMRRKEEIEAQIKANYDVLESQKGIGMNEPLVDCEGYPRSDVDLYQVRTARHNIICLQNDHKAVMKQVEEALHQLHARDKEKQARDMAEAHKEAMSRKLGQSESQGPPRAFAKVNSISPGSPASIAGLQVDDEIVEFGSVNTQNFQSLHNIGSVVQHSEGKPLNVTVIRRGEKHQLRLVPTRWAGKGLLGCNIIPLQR
Sequence of UniProt Q13362 (Q13362 whole entry, looked up): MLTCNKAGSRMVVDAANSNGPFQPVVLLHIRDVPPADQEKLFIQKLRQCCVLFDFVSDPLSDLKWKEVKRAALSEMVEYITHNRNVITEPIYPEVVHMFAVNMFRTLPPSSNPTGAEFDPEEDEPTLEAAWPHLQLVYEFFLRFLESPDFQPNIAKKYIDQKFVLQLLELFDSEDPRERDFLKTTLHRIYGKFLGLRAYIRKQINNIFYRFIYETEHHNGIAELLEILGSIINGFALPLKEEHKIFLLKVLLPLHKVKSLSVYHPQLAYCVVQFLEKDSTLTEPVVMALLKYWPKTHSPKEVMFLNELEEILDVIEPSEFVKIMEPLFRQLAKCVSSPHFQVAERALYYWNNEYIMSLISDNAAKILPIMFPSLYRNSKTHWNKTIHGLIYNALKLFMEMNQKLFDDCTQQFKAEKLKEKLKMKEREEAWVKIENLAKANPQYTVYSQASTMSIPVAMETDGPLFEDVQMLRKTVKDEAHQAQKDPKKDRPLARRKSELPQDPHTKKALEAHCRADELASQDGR
Sequence of UniProt P51665 (P51665 whole entry, looked up): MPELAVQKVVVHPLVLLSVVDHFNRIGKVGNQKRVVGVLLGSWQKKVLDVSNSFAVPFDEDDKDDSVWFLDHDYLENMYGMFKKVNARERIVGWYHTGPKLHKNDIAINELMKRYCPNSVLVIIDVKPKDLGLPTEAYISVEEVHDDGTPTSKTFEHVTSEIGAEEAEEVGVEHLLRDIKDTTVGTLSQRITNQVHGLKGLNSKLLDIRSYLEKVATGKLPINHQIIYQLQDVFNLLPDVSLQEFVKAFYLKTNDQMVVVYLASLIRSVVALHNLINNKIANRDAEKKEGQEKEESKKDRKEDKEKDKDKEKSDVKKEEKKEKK

| Target | log2 fold change |
| --- | --- |
| PCLAF (UniProt Q15004) | 0.055 |
| PTGFRN (UniProt Q9P2B2) | 0.009 |
| PSMD7 (UniProt P51665) | 0.055 |
| POTEI (UniProt P0CG38) | -0.176 |
| POMP (UniProt Q9Y244) | 0.029 |
| PRKACB isoform 2 (UniProt P22694) | -0.007 |
| PPP2R5A (UniProt Q15172) | 0.005 |
| PHKA2 (UniProt P46019) | 0.053 |
| PCTP (UniProt Q9UKL6) | -0.009 |
| PEX11B (UniProt O96011) | 0.025 |
| PRKAR1B (UniProt P31321) | 0.005 |
| PTPMT1 (UniProt Q8WUK0) | 0.018 |
| POLD1 (UniProt P28340) | -0.009 |
| PSMD9 (UniProt O00233) | 0.033 |
| QRICH1 (UniProt Q2TAL8) | -0.108 |
| PNPLA8 (UniProt Q9NP80) | -0.022 |
| POLA1 (UniProt P09884) | -0.034 |
| PSMD1 (UniProt Q99460) | -0.037 |
| PHKA1 (UniProt P46020) | -0.043 |
| PPP2R5C isoform 5 (UniProt Q13362) | -0.023 |
| PTRHD1 (UniProt Q6GMV3) | 0.155 |
| PSMC5 (UniProt P62195) | -0.038 |
| PDLIM7 (UniProt Q9NR12) | 0.017 |
